Test results as given in PubChem BioAssay AID488890 (Southern Research Specialized Biocontainment Screening …, 2010).
Screen size: about 320,000 compounds; about 1,300 (0.41%) were called active. Roughly 3% stayed inconclusive and do not appear here. How the calls were made is not given here. The list is a sample of the results. Measured potencies and affinities stand elsewhere.

experiment: growth inhibition of non-replicating M. tuberculosis (AID 488890); settings: Mycobacterium tuberculosis non-replicating, at 25 µM, stronger effect = higher value;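 further: plate controls were DMSO cells for no effect and high antibiotic wells for full effect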

SMILES | inhibition [%]
Cc1cc(C(=O)N/N=C/c2c[nH]c3ccccc23)c(C)o1 | 4.64
Cc1cccc(C)c1NC(=O)Cc1cccs1 | 3.18
Cc1cc(C)c2nc(SC3CCOC3=O)cc(C)c2c1 (configuration not stated) | 0.02
CC12CCC(C/C1=N\OC(=O)c1c(F)cccc1F)C2(C)C (configuration not stated) | -9.61
CC(=O)Nc1ccc(Oc2nc(C(F)(F)F)nc3ccccc23)cc1 | 1.04
COCC1CCCCN1Cc1cn(-c2ccccc2)nc1-c1ccc2c(c1)OCO2 (configuration not stated) | 0.23
CSc1ccccc1NC(=O)c1ccc(N2CCCC2=O)cc1 | 7.7
C=CCN=C1NN=C(c2cc(C)n(CC=C)c2C)CS1 | -5.39
C=CCn1c(C)cc(C2=NNC(=NC(C)(C)C)SC2)c1C | 27
Cc1cccc(C)c1NC(=O)c1ccc([N+](=O)[O-])s1 | 67
O=C(Nc1ccccc1F)c1cc(C(=O)Nc2ccccc2F)cc([N+](=O)[O-])c1 | 5.63
Cc1cccc(NC(=O)c2cc3cc([N+](=O)[O-])ccc3s2)n1 | 16.8
CN(C)NC(=O)c1ccc([N+](=O)[O-])s1 | 11.4
CC(=O)Nc1ccc(S(=O)(=O)Nc2nccc(C)n2)cc1 | 20.2
Cc1ccnc(NS(=O)(=O)c2ccc(NC(=O)c3ccc(Cl)cc3[N+](=O)[O-])cc2)n1 | -0.5
O=c1[nH]c2c(c(=O)n1C1CCCCC1)CCC2 | -6.62

SMILES | inhibition [%]
COC(=O)c1cccc(CSc2nnc(-c3ccco3)n2-c2ccccc2)c1 | 24
C=CCC(C=C)S(=O)(=O)c1ccc(C)cc1 (configuration not stated) | -2.81
CCCCCC1CC(/C(C)=N/NC(N)=O)OC1=O (configuration not stated) | 9.08
O=C(c1ccc(-c2nc3ccccc3s2)s1)N1CCOCC1 | -4.2
CCNC(=O)COC(=O)c1cc(C)nc2ccccc12 | -1.86
COCCNC(=O)COC(=O)CSCc1nc2ccccc2s1 | -4.84
CCN1CCN(C(=O)c2ccc(-c3nc4ccccc4s3)s2)CC1 | -3.89
Cc1noc(C)c1COC(=O)c1ccc(-c2nc3ccccc3s2)s1 | 9.44
COCCNC(=O)c1nc2ccccc2s1 | 52.5
O=S(=O)(Nc1ccc2cn[nH]c2c1)c1ccc(C(F)(F)F)cc1 | 21.1
Cc1occc1C(=O)N/N=C/c1cccnc1 | -3.52
Cc1ccc(S(=O)(=O)NCc2ccccc2)cc1C(=O)NCCc1ccc(S(N)(=O)=O)cc1 | -1.65
CSc1ncc(CN2CCN(C3CCCC3)C(CCO)C2)cn1 (configuration not stated) | 6.95
Cc1cc2oc(=O)cc(CN(C)Cc3cccc(F)c3)c2cc1C | 12.8
Cc1ccc(/C=C/C(=O)O)cc1S(=O)(=O)NCCCO | -0.14
CCOc1cc(/C=N/NC(=O)Cn2nc([N+](=O)[O-])cc2C)cc(Br)c1OCc1ccccc1C | -2.93
